Assay outcomes: PubChem BioAssay, several laboratories
Wnt bcat act – Wnt/beta-catenin pathway activators, primary screen, cell-based, plate reader, single point | Wnt/beta-catenin reporter cell assay, activator | activation, % at 9.35 µM | 300,000 tested, 1.2% active | AID 743398, 2014; in the data active = activation above about 30%, passing the limit was not always enough; inconclusive = no clear call, values can overlap the other calls
esBAF inh – Bmi1 luciferase reporter increase in mESCs, primary screen, esBAF inhibitor project, mouse ES cells, Bmi1 luciferase knock-in, single point; 24 h; 100% = twice the neutral-well signal; reporter increase, % at 12.5 µM; 350,000 tested, 2% active; in the data active = activation above about 40%; inconclusive = no clear call, values can overlap the other calls;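 note: a rise in the Bmi1 reporter signal indicates esBAF inhibition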
FXN GAA850 act – FXN promoter activators, primary screen, cell-based, luciferase luminescence, HEK293 lucGAA850 | HEK293 lucGAA850 FXN promoter luciferase reporter, 24 h; percent of 10 µM SAHA response | activation, % at 6 µM | 360,000 tested, 0.56% active | AID 540364, 2011;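 active = activation above the average of all compounds screened plus 3 SD, cutoff fixed separately per campaign, cut at about 7.5% in these data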
Statin myotox sup – suppressors of statin myotoxicity in C2C12 myotubes, primary screen, cell-based, single point, plate reader. rescue of ATP level, % at 7.49 µM. 330,000 tested, 0.78% active. C2C12 myotubes + simvastatin, ATP luminescence, 48 h; scaled: DMSO 0, geranylgeraniol control 100;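 active = mean ATP rescue above about 67%, or every replicate alone reaching that limit, limit read from the data, passing the limit was not always enough; inconclusive = no clear call, values can overlap the other calls; inactive = mean under the limit and some replicate under it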;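 note: myotubes were challenged with 10 µM simvastatin during compound exposure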
MITF act – activators of MITF-driven TRPM1 promoter reporter, primary screen, cell-based, SK-MEL-5, luciferase, single point | SK-MEL-5 TRPM1-promoter luciferase, 24 h; % of positive control, neutral wells = 0 | activation, % at 12.5 µM | 300,000 tested, 0.75% active;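 active = mean activation of at least 80% with every replicate also reaching 80%; inconclusive = mean reaches 80% but some replicate falls short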
Each line names hits and unclear results; the compound was inactive in the other large screens. In the library only some 3.3% were active in any assay of this set; here they are far more common.

CCOc1ccc(S(=O)(=O)N2CCCC2)c2ccccc12	none (no result: MITF act)
Cc1ccnc(NC(=O)Nc2ccc3c(c2)N(C)C(=O)CS3)c1	MITF act 187 (no result: esBAF inh, Statin myotox sup)
C[C@]1(C(=O)NCCCNc2ncc(C(F)(F)F)cc2Cl)C=C[C@@H](Cc2ccccc2)N1C(=O)c1ccccc1	none (no result: Wnt bcat act)
CC(C)N1CC2(CC(c3ccccc3F)=NO2)CN1C(=O)c1ccco1 (stereo not given)	esBAF inh 57.2 (no result: MITF act)
CCN1C(=Nc2ccc(Cl)cc2)SC/C1=C\C(=O)OC	esBAF inh 61, MITF act inconclusive
CN(C)C(=O)[C@H]1[C@H](CO)[C@H]2Cn3c(ccc(C4=CCCC4)c3=O)[C@H]2N1Cc1ccccn1	none (no result: Wnt bcat act, FXN GAA850 act, MITF act)
Cn1nccc1C(=O)Nn1cnnc1	Statin myotox sup 118 (no result: Wnt bcat act)
O=C1C(Cl)=C(Nc2ccccc2O)C(=O)N1CCc1ccccc1	esBAF inh 62.2
CC(=O)N1N=C(c2ccc(Cl)cc2)OC1c1ccc(C(C)C)cc1 (stereo not given)	none (no result: esBAF inh, Statin myotox sup)
O=C(N/N=C/c1ccccc1O)NC12CC3CC(CC(C3)C1)C2	MITF act 136
COc1ccc(-c2csc(-n3ncc(-c4cccs4)c3N)n2)cc1	none (no result: Wnt bcat act)
C[C@@H]1CN([C@H](C)CO)C(=O)c2cccc(NC(=O)Nc3ccccc3)c2O[C@H]1CN(C)C(=O)Nc1ccccc1	none (no result: Wnt bcat act, FXN GAA850 act, MITF act)
Cc1cc(/C=C(\C#N)C(=O)NCC2CCCO2)c(C)n1-c1ccc(Cl)cc1 (stereo not given)	esBAF inh 88, MITF act inconclusive (no result: Wnt bcat act)
CS(=O)(=O)c1nc([N+](=O)[O-])nn1CCCc1ccccc1	none (no result: Wnt bcat act, esBAF inh, Statin myotox sup, MITF act)
Cc1ccccc1S(=O)(=O)N1C[C@@H](O)COC[C@H]2O[C@H](CC(=O)NCCc3ccccc3)CC[C@@H]21	none (no result: Wnt bcat act, FXN GAA850 act, MITF act)
CCCN1C[C@H](C)[C@H](OC)CN(C)C(=O)c2ccc(NC(=O)c3ccccc3)cc2OC[C@@H]1C	none (no result: Wnt bcat act, FXN GAA850 act, MITF act)
O=C(CSc1nnc(-c2cccc(Cl)c2)o1)Nc1ccc2c(c1)OCCO2	MITF act 88
Cc1ccc(S(=O)(=O)Nc2ccc3c(c2)C(=O)N([C@@H](C)CO)C[C@@H](C)[C@@H](CN(C)C(=O)NC2CCCCC2)O3)cc1	none (no result: Wnt bcat act, FXN GAA850 act, MITF act)
O=C(O)CC1SC(=Nc2ccccc2)N(c2ccccc2)C1=O (stereo not given)	Statin myotox sup 115 (no result: Wnt bcat act)
Cc1cc(OCc2nc3ccccc3s2)ccc1N	Wnt bcat act 41.4 (no result: MITF act)
C[C@@H]1CN([C@@H](C)CO)C(=O)Cc2cc(NS(C)(=O)=O)ccc2O[C@H]1CN(C)S(=O)(=O)c1ccc(Cl)cc1	none (no result: Wnt bcat act, FXN GAA850 act, MITF act)
CCOC(=O)c1c(C)[nH]c(C(=O)COC(=O)c2ccncc2)c1C	none (no result: Statin myotox sup)
Cc1cc(NCCCN)nc(-c2ccccc2O)n1	esBAF inh 45 (no result: Wnt bcat act)
COc1ccc(-c2cc(C(=O)N3CCCC3)no2)cc1OC	esBAF inh 66.9
O=C(OCc1ccccc1)N1CCC2CC1c1cc(-c3ccccc3)ccc12 (stereo not given)	none
Cc1nc2ccccc2n1CC(O)COc1ccccc1Cl (stereo not given)	Wnt bcat act 37
COc1cccc(/C=C2\Oc3ccc(O)cc3C2=O)c1O	Wnt bcat act 38
O=C(Nc1ccccc1N1CCCC1)c1ccc(Br)o1	none (no result: Wnt bcat act)
CCN(CC)c1ccc(NC(=O)c2cc3ccccc3o2)c(C)c1	esBAF inh 45, Statin myotox sup 159 (no result: Wnt bcat act)
COc1ccc(-c2cn(-c3ccccc3)c(=S)[nH]2)cc1OC	esBAF inh 44
CCOC(=O)c1c(C)[nH]c(C(=O)COC(=O)c2cccnc2Cl)c1C	esBAF inh 64.8, MITF act 82.9
O=c1c2ccccc2ncn1CCOc1ccccc1[N+](=O)[O-]	esBAF inh 67.1
CO[C@H]1CN(C)C(=O)c2cc(NC(C)=O)ccc2OC[C@H](C)N(Cc2ccccc2C(=O)O)C[C@@H]1C	none (no result: Wnt bcat act, FXN GAA850 act, MITF act)
O=C(COc1ccccc1)c1ccccc1	esBAF inh 46
N[C@H]1CC[C@H](CCn2cc(-c3ccccn3)nn2)O[C@@H]1CO	none (no result: Wnt bcat act, FXN GAA850 act, MITF act)
COc1ccc(C2C(C(=O)OCC(=O)Nc3ccc(C)cc3)CCC(=O)N2c2ccc(OC)cc2)cc1 (stereo not given)	Statin myotox sup 95 (no result: MITF act)
COc1ccccc1OCC(=O)Nc1ncc(C)s1	Wnt bcat act 36.1
O=C(NCCN1CCOCC1)c1cc(-c2ccc(F)cc2)on1	none (no result: Wnt bcat act, esBAF inh, Statin myotox sup)
Cc1ccc(NC(=O)c2cccs2)cc1	esBAF inh 60.7
CC(C)C#Cc1ccc2c(c1)O[C@@H](CN(C)C(=O)c1cccnc1)[C@@H](C)CN([C@@H](C)CO)S2(=O)=O	none (no result: Wnt bcat act, FXN GAA850 act, MITF act)
COc1ccccc1/C=C/c1ccc2cccc(O)c2n1	esBAF inh 67
CC1(C)C2CCC1(C)C(OC(=O)CNc1ccccc1)C2 (stereo not given)	none (no result: esBAF inh, Statin myotox sup)
